Assay outcomes as filed in PubChem.
KB-3-1 cytotox – qHTS assay for MDR1-selective chemotherapeutics: Primary screen using the parental adenocarcinoma cell KB-3-1 | Potency, µM (top dose mostly 46.1 µM), actives largely listed as cytotoxic | KB-3-1 viability, CellTiter-Glo ATP luminescence, 72 h | actives 1.4% (n = 400,000); further: nearly all actives have a fitted effect of over 60% in size
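Parental KB-3-1 adenocarcinoma cells in phenol-red-free DMEM with 10% FBS were pin-treated with compounds at several concentrations, incubated 72 h at 37 °C, and viability read by CellTiter-Glo luminescence; concentration-effect curves were fitted after normalization.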
Giardia kill – Small Molecules that selectively kill Giardia lamblia: qHTS. Giardia lamblia trophozoite viability. activity change, % at 7.66 µM, hits read low. actives 0.15% (n = 340,000). AID 540267, 2011; in the data active means activity change below about -80%; inconclusive means between about -30% and that limit;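 further: parasites exposed to compound for two days anaerobically before the ATP read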
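Compounds were tested on trophozoites seeded at 100 cells/well and held 48 hrs at 37 deg C anaerobically. An ATP-based luminescent kit measured the remaining live cells.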
PI4K2A inh – qHTS for small molecular inhibitors of PI4K2A. Phosphatidylinositol 4-kinase type 2-alpha (Homo sapiens), Q9BTU6. purified PI4K2A, ADP-Glo luminescence, 1 h; active compounds read low. activity change, negative = inhibition, % at 76.9 µM. actives 0.13% (n = 420,000). AID 1346378, 2018; in the data active means activity change below about -50%; inconclusive means mostly about -30% to -49%
Target sequence (Q9BTU6 whole entry, looked up): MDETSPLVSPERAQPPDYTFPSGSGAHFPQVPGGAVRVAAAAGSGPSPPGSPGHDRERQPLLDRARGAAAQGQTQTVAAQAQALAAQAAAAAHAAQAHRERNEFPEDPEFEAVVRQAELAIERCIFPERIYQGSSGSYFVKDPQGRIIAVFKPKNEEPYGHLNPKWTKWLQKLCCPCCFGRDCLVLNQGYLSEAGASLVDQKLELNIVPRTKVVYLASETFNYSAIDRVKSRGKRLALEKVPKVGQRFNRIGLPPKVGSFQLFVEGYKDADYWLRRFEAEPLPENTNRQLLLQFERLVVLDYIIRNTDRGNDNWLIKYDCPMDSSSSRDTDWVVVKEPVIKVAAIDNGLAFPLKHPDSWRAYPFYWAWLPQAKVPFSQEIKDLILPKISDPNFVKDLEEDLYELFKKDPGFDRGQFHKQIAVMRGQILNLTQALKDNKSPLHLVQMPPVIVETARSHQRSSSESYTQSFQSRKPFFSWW
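ADP-Glo luminescence measured ADP generated by PI4K2A enzyme (4 ug/mL before mixing) with 1.2 mM PI substrate (pre-mix) and 300 microM ATP (pre-mix). Tris pH7.5 buffer with MgCl2, Triton X-100; 1 h reaction at ambient temperature.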
KB-V1 cytotox – qHTS assay for MDR1-selective chemotherapeutics: Primary screen using the drug-selected MDR subline cells KB-V1 | KB-V1 MDR cells viability, CellTiter-Glo, 72 h | actives 3.4% (n = 400,000) | Potency, µM (titrated, usually from 46.1 µM), most hits filed as cytotoxic; further: nearly all actives have a fitted effect of over 60% in size
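Readout: CellTiter-Glo luminescence, 10 min after addition. Cells: KB-V1 MDR subline, 72 h at 37 degrees C with compound. Analysis: corrected, normalized data fitted to concentration-effect curves.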
A549 tox – Nrf2 qHTS screen for inhibitors: counterscreen for cytotoxicity; A549 ARE-Fluc cells, CellTiter-Fluor viability, 18-24 h; Potency, µM (titrated, usually from 46 µM), hits mostly inhibitors; actives 0.16% (n = 390,000); AID 504648, 2011
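A549 ARE_Fluc cells in 5% FBS OPTI-MEM were exposed to compounds in concentration-response for 18-24 h at 37 deg C. Viability was read by CellTiter-Fluor fluorescence (Ex 405/Em 525) after 30 min, before the luciferase read.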
Nrf2 inh – Nrf2 qHTS screen for inhibitors; A549 ARE-Fluc reporter, luciferase luminescence, 18-24 h; Potency, µM (highest dose often 46 µM), actives largely listed as inhibitors; actives 2.1% (n = 360,000); AID 504444, 2011; further: nearly all actives have a fitted effect of over 60% in size
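A549 ARE_Fluc cells (5000/well, 5% FBS OPTI-MEM) pre-incubated 2 h, then treated with compounds 18-24 h at 37C/5% CO2 in concentration-response. CellTiter-Fluor viability read first; BugLite luciferase luminescence after 15 min at room temperature gives Nrf2 activity.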
A number is an active result. Compounds with a hit are over-represented: about 5.7% of the library has one in this group of screens. Unless noted, the call rests on the fitted dose curve; in most records, active means well fitted curve in the direction sought with a large enough effect; inconclusive means small, poorly fitted or top-dose-only effect, or another doubt; inactive means no such curve, though single readings can be large; an effect the other way counts as inactive or inconclusive.

`COc1ccc(-n2nc(C(=O)O)c3csc(N)c3c2=O)cc1` gave A549 tox inactive and Nrf2 inh inactive.
`CC1c2[nH]c3ccccc3c2CCN1C(=O)Nc1ccccc1` (configuration not stated) gave KB-3-1 cytotox inconclusive, Giardia kill inactive, PI4K2A inh inactive, KB-V1 cytotox 8.2µM and A549 tox inactive.
`COc1ccccc1NC(=O)OC1CCC12CCCCC2` (configuration not stated) gave PI4K2A inh inactive.
For COc1ccccc1OCCn1cc(C(=O)c2ccco2)c2ccccc21 the results were KB-3-1 cytotox inactive, Giardia kill inactive, PI4K2A inh inactive, KB-V1 cytotox 13µM, A549 tox inactive and Nrf2 inh inconclusive.
For O=C(Nc1cccc(Cl)c1N1CCOCC1)c1ccc([N+](=O)[O-])o1 the results were KB-3-1 cytotox inconclusive, Giardia kill -86, PI4K2A inh inactive, KB-V1 cytotox inactive, A549 tox inactive and Nrf2 inh inactive.
`COc1ccc(-c2csc(NC(=O)C3CC(=O)N(c4ccc5c(c4)OCCO5)C3)n2)cc1` (configuration not stated) gave KB-3-1 cytotox inactive, Giardia kill inactive, PI4K2A inh inactive, KB-V1 cytotox 21µM, A549 tox inactive and Nrf2 inh inconclusive.
For COc1ccc(CN2CN3CCc4ccccc4C3CS2(=O)=O)cc1 (configuration not stated) the results were PI4K2A inh inactive.
For Cc1ccc(Cn2c(=O)c3ccccc3n3c(-c4ccccc4)nnc23)cc1 the results were KB-3-1 cytotox inactive, PI4K2A inh inactive, KB-V1 cytotox inactive, A549 tox inactive and Nrf2 inh inactive.
Screening Cc1nn(-c2ccccc2)c2sc(C(=O)NNC(=O)COc3ccccc3)cc12 returned KB-3-1 cytotox inactive, Giardia kill inactive, PI4K2A inh inactive, KB-V1 cytotox inactive, A549 tox inactive and Nrf2 inh inactive.
Screening COc1ccc(NC(=O)C2CCCN2S(=O)(=O)c2ccc3c(c2)CCCC(=O)N3)cc1Cl (configuration not stated) returned KB-3-1 cytotox inactive, PI4K2A inh inactive, KB-V1 cytotox inactive, A549 tox inactive and Nrf2 inh inconclusive.
CC(C)(C)C(=O)N(Cc1ccc(Cl)cc1)c1cnccn1 was read as KB-3-1 cytotox inactive, Giardia kill inactive, PI4K2A inh inactive, KB-V1 cytotox inactive, A549 tox inactive and Nrf2 inh 18.4µM.
`COc1cc(CC(=O)NC2CCCc3ccccc32)cc(OC)c1OC` (configuration not stated) gave KB-3-1 cytotox inactive, Giardia kill inactive, PI4K2A inh inactive, KB-V1 cytotox inconclusive, A549 tox inactive and Nrf2 inh inconclusive.
Screening O=C1CCCCC1Nc1ccc2ccccc2c1 (configuration not stated) returned KB-3-1 cytotox inconclusive, Giardia kill inactive, PI4K2A inh inactive, KB-V1 cytotox inconclusive, A549 tox inconclusive and Nrf2 inh 18µM.
CC(C)(C)NCCC(O)c1cc(C(F)(F)F)nc2c(C(F)(F)F)cccc12 (configuration not stated) was read as KB-3-1 cytotox inconclusive, Giardia kill inactive, PI4K2A inh inactive, KB-V1 cytotox 21µM, A549 tox inactive and Nrf2 inh inactive.
For CC1CN(c2ccc([N+](=O)[O-])c(NCCOc3ccccc3)c2)CC(C)N1 (configuration not stated) the results were KB-3-1 cytotox inactive, Giardia kill inactive, PI4K2A inh inactive, KB-V1 cytotox inconclusive, A549 tox inactive and Nrf2 inh inactive.
Screening COc1ccc(OC)c(NC(=O)Cn2cc(C(=O)c3ccco3)c3ccccc32)c1 returned KB-3-1 cytotox inactive, Giardia kill inactive, PI4K2A inh inactive, KB-V1 cytotox 23.1µM, A549 tox inactive and Nrf2 inh 14.6µM.
`CCC(C)C(=O)Nc1nc(C)c(-c2csc(Nc3ccc(Cl)cc3)n2)s1` (configuration not stated) gave KB-3-1 cytotox 6.5µM, Giardia kill inactive, PI4K2A inh inactive, KB-V1 cytotox inactive, A549 tox inconclusive and Nrf2 inh 16µM.
For CNCc1ccccc1Sc1cccc2ccccc12 the results were KB-3-1 cytotox inconclusive, Giardia kill inactive, PI4K2A inh inactive, KB-V1 cytotox 15µM, A549 tox inactive and Nrf2 inh inactive.
For COC(=O)c1ccccc1NC(=O)c1cc(C)nc2c1c(C)nn2-c1ccc(C)cc1 the results were KB-3-1 cytotox inactive, PI4K2A inh inactive, KB-V1 cytotox inactive, A549 tox inactive and Nrf2 inh inconclusive.
Screening COc1ccc(C(=O)N2CCN(c3cccc(Cl)c3)CC2)c(OC)c1 returned KB-3-1 cytotox 14.6µM, Giardia kill inactive, PI4K2A inh inactive, KB-V1 cytotox inconclusive and A549 tox inactive.
For COc1cc(C=Nn2c(-c3cc(-c4ccccc4)n[nH]3)n[nH]c2=S)ccc1OC(C)=O the results were PI4K2A inh inactive.
Screening O=C(CCC1CCCN(C(=O)c2ccccc2Cl)C1)N1CCN(c2ccccn2)CC1 (configuration not stated) returned KB-3-1 cytotox inconclusive, Giardia kill inactive, PI4K2A inh inactive, KB-V1 cytotox 15µM, A549 tox inactive and Nrf2 inh inconclusive.
CC(=O)c1ccc(OCC(=O)Nc2cccc(S(=O)(=O)N3CCCC3)c2)cc1 was read as KB-3-1 cytotox inactive, Giardia kill inactive, PI4K2A inh inactive, KB-V1 cytotox inconclusive, A549 tox inactive and Nrf2 inh 16µM.
CCOC(=O)Nc1cccc(OCC(=O)Nc2ccc(OC)cc2OC)c1 was read as KB-3-1 cytotox inactive, Giardia kill inactive, PI4K2A inh inactive, KB-V1 cytotox inactive, A549 tox inconclusive and Nrf2 inh 15µM.
Screening Cc1ccc(S(=O)(=O)Oc2cccc(/C=N/Nc3ccc(C(=O)O)cc3)c2)cc1 returned KB-3-1 cytotox inactive, Giardia kill inactive, PI4K2A inh inactive, KB-V1 cytotox inactive, A549 tox inactive and Nrf2 inh inactive.
COc1cc(/C=C(/C(=O)c2cccs2)c2nc3ccccc3[nH]2)cc(OC)c1O was read as KB-3-1 cytotox 3.7µM, Giardia kill inactive, PI4K2A inh inactive, KB-V1 cytotox 21µM, A549 tox inconclusive and Nrf2 inh inactive.
Screening Cc1cc(NS(=O)(=O)c2ccc(NC(=O)Cc3ccc(Cl)c(F)c3)cc2)no1 returned PI4K2A inh inactive.
Screening O=C(CSc1nc2ccc(NC(=O)CSc3nnnn3-c3ccccc3)cc2s1)Nc1ccccc1 returned KB-3-1 cytotox inactive, Giardia kill inactive, PI4K2A inh inactive, KB-V1 cytotox inactive, A549 tox inactive and Nrf2 inh inactive.
Cc1cc(C)c(-c2csc(NC(=O)/C=C/c3cccs3)n2)c(C)c1 was read as KB-3-1 cytotox inconclusive, Giardia kill inactive, PI4K2A inh inactive, KB-V1 cytotox 5.2µM, A549 tox inactive and Nrf2 inh 23µM.
Screening Cc1ccc(/C=C/c2onc(C)c2S(=O)(=O)N2CCC(C(=O)N3CCCCC3)CC2)cc1 returned KB-3-1 cytotox inactive, Giardia kill inactive, PI4K2A inh inactive, KB-V1 cytotox inactive, A549 tox inactive and Nrf2 inh inactive.
